# PubChem BioAssay AID743279 (National Center for Advancing Translational Sciences (NCATS), 2014)
# Hit rate of the full screen: of about 360,000 compounds, about 17,000 (4.7%) were called active. About 5% were inconclusive and are not listed. The sample as a whole holds a higher share of actives than the screen did. A number with no mark means an inactive call. No stated cut-off is given here; in the data, active means activity change below about -50%; inconclusive means mostly about -30% to -49%; inactive means weaker than that.
# Assay: qHTS for Inhibitors of Inflammasome Signaling: IL-1-beta AlphaLISA Primary Screen
# Settings: THP-1 LPS/ATP IL-1B secretion, 16 h; at 57.5 µM, stronger effect = lower value
# Procedure, shortened: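 Secreted IL-1B measured by AlphaLISA bead assay after 16 h compound exposure of THP-1 cells; compounds (final up to 57.5 uM) added 1 h before LPS (250 ng/mL) and ATP (1.25 mM) stimulation; lower signal means less secretion.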
# On the % scale 0 is the no-effect control and ±100 the full control effect.
row,SMILES,activity change
1,CC(C)c1cc(C(N)=O)c(NC(=O)c2cccc(COc3ccc(Br)cc3)c2)s1,-75.7% (active)
2,COc1cccc(CNC(=O)CN2C(=O)NC(Cc3ccccc3)(c3ccccc3)C2=O)c1 (stereo not drawn),-58.8% (active)
3,COc1ccccc1NC(=O)c1cc(Cl)nnc1Cl,-97.2% (active)
4,CC1=C(N2CCN(c3ncccn3)CC2)CCC1=O,8.92%
5,Cc1nn(C)cc1S(=O)(=O)N1CCN(c2ccc(F)cc2)CC1,1.55%
6,CC1Cc2[nH][nH]c(=O)c2C(C2CCCC2)O1 (stereo not drawn),16.7%
7,O=C(NCc1cccc(C(F)(F)F)c1)c1ccc2sc(COCCO)nc2c1,28.9%
8,Cc1ccccc1-c1csc(C(O)c2cccc(Cl)c2)n1 (stereo not drawn),-11.7%
9,COc1ccc(OCCCCN2CCC(C)CC2)cc1,-29.3%
10,CC(O)CNCCOc1cccc(Oc2ccccc2)c1 (stereo not drawn),-29%
11,COc1ccc2cc(C(=O)O)n(CC(=O)c3ccccc3)c2c1,0%
12,CC(C)C[C@@H]1Cc2[nH][nH]c(=O)c2[C@H](CCc2ccccc2)O1,-2.24%
13,COC(=O)c1ccc(CSc2nnc(N)s2)o1,-16.4%
14,CCCCCc1c(-c2ccc(OC)c(OC)c2)ncn1CCc1ccccc1OC,-71.5% (active)
15,COc1ccc(C(C)=O)cc1COc1ccc(Cl)c(C)c1,-8.14%
16,COc1ccc(-n2cc(-c3ccccc3)c3c(=S)nc[nH]c32)cc1,18.8%
17,Cn1ncc(Br)c1C(=O)NC1CCCC1,-17.3%
18,CCCCCOC(=O)c1ccc(N2C(=O)C3C4C=CC(C4)C3C2=O)cc1 (stereo not drawn),-71.4% (active)
19,CN(CC(=O)Nc1cccc(F)c1)C(=O)CC1CCCC1,0.0851%
20,CC(C)C[C@H](NC(=O)Nc1cccc(C(F)(F)F)c1)C(=O)O,34.5%
21,COc1ccc(C(C(=O)NCc2ccccc2)n2c(=O)c(-c3ccccc3)nc3ccccc32)cc1 (stereo not drawn),-6.01%
22,CCOc1ccc2[nH]c(=O)c(CN(Cc3nnnn3CCc3ccccc3)CC3CCCO3)cc2c1 (stereo not drawn),-29.1%

row,SMILES,activity change
1,O=C(COC(=O)c1cccc(Cl)c1Cl)NC1CCCCCC1,4.38%
2,Cc1ccccc1-c1nc(CS(=O)(=O)CC(=O)NC(C)c2ccccc2)c(C)o1 (stereo not drawn),-61.7% (active)
3,COc1ccc(Cl)cc1-n1c(C)cc(C(=O)OCC(=O)N2CC(=O)Nc3ccccc32)c1C,-23.3%
4,COc1cc(CN2CCCN(C)CC2)c([N+](=O)[O-])cc1OC,26.5%
5,O=c1oc2c(CN3CCCCC3)c(O)ccc2c2c1CCCCC2,11%
6,COc1cccc2c1OCC(CN1CCN(C3CCCCC3)C(CCO)C1)=C2 (stereo not drawn),18.2%
7,O=C(CCNS(=O)(=O)c1ccc(Br)cc1)NCC1CCCO1 (stereo not drawn),-2.41%
8,COc1ccc(CNC(=O)CCN2C(=O)c3ccccc3C2=O)cc1,-9.34%
9,COc1ccc(C2=Nc3ccccc3NC(=O)C2N(C(=O)c2cc3ccccc3[nH]2)c2ccccc2)cc1 (stereo not drawn),16.6%
10,COc1cccc(-c2ccc(SCC(=O)N3CCN(c4ccccc4)CC3)nn2)c1,-69.3% (active)
11,COc1ccc(OC)c(Nc2nc(-c3ccc(O)c(O)c3)cs2)c1,-70% (active)
12,CC(=O)Oc1ccc(OC(C)=O)c2c1C1C=CC2CC1,-13.5%
13,CCN(CC)C(=O)N1CCN(C(=O)c2ccc(C)cn2)CC1,13.6%
14,Cc1nc2c(OCc3ccc(Cl)cc3)cccn2c1N(C)Cc1cccs1,-66.3% (active)
15,COC(=O)c1cc(NC(=O)Cc2ccccc2[N+](=O)[O-])ccc1Cl,11.8%
16,COc1ccc(C(=O)c2oc3ccc(Br)cc3c2NC(C)=O)cc1,-26.9%
17,Cc1ccc(OCC(=O)OC(C)CN(C)Cc2ccccc2)cc1 (stereo not drawn),11.3%
18,COc1ccc(-c2cnc3c(c2)C(=O)N([C@H](C)CO)C[C@@H](C)[C@H](CN(C)Cc2ccccc2)O3)cc1,-26.2%
19,Cc1ccc(OCCC(=O)OCC(=O)N2c3ccccc3NC(=O)C2(C)C)cc1,11%
20,CN(Cc1ccc(C(F)(F)F)cc1)C(=O)[C@H]1O[C@@H](n2cnc3c(N)ncnc32)[C@H](O)[C@@H]1O,-14.1%
21,COc1ccc(Cl)cc1C(=O)NNC(=S)NC(=O)/C=C/c1ccco1,26.9%
22,CCCCCCSc1ccc([C@@H]2[C@H]3C(=O)N(CC)C(=O)[C@H]3[C@]3(C(=O)OC)CCCCN23)cc1,144%

row,SMILES,activity change
1,CC(=O)Nc1ccc2nc(NC(=O)CS(=O)(=O)c3ccc(F)cc3)sc2c1,2.42%
2,CCCc1cc(=O)n2[nH]c(SCc3ccccc3)nc2n1,12.3%
3,Cc1ccc(CC(=O)Nc2ccc(OC(F)F)c(Cl)c2)cc1C,2.16%
4,O=C(Nc1cccc(-c2cscn2)c1)C1CCN(Cc2ccsc2)CC1,-28.7%
5,COc1ccc(Nc2cc(Sc3ccc(OC)cc3)ncn2)cc1,-73.2% (active)
6,O=C(Nc1ccc(Br)cn1)c1ccc([N+](=O)[O-])cc1Cl,-6.95%
7,CCOC(=O)c1cc(-c2sc(NC(=O)c3ccccc3)nc2C)n(Cc2ccccc2)n1,-3.85%
8,O=C(CN1CCCCC1)N1c2ccccc2Sc2ccc(C(F)(F)F)cc21,-13.4%
9,COC(=O)c1ccc2nc(-c3ccc(OC)c(OC)c3)c(Cc3ccccc3)n2c1,-9.54%
10,CCOc1cc(/C=C2\SC(N3CCCC(C)C3)=NC2=O)ccc1O (stereo not drawn),-57.3% (active)
11,CCOC(=O)C(NC(=O)CC(C)C)(Nc1sc2c(c1C(N)=O)CCCC2)C(F)(F)F (stereo not drawn),inactive
12,Cc1ccc(NC(=O)CN(C)C(=O)c2cccc(S(=O)(=O)N3CCCC3)c2)cc1,8.98%
13,CC1C(=O)N(Cc2ccccc2)c2ccccc2N1C(=O)c1ccccc1 (stereo not drawn),0.175%
14,O=C(NC1=CC(=O)c2ccccc2C1=O)c1ccccc1,-96.1% (active)
15,Cc1cccc2cc(CN(Cc3ccc4c(c3)OCO4)Cc3nnnn3C3CCCC3)c(=O)[nH]c12,-54.8% (active)
16,O=C(O)c1ccc(F)c(S(=O)(=O)Nc2ccccc2)c1,0%
17,C[C@@H]1CN([C@H](C)CO)C(=O)CCCn2nncc2CO[C@@H]1CN(C)C(=O)OCc1ccccc1,-18.7%
18,COc1ccc(S(=O)(=O)NC(=O)C2(C)CCN2C(=O)COc2ccc(Cl)cc2)cc1 (stereo not drawn),21%
19,CN(C)CCOC1c2ccccc2-c2ccccc21,-24.9%
20,C[C@@H]1CN([C@H](C)CO)C(=O)CCCn2nncc2CO[C@@H]1CN(C)S(=O)(=O)c1cccc(C#N)c1,3.99%
21,CC(=O)NC(Cc1c[nH]c2ccccc12)C(=O)O (stereo not drawn),35%
22,CC(C)NC(=O)C1(C)CCCCN1Cc1cccc(C(F)(F)F)c1 (stereo not drawn),12.4%

row,SMILES,activity change
1,COc1cccc(C(NC(C)=O)c2nc(-c3ccccc3OC)cs2)c1 (stereo not drawn),9.34%
2,Cc1ccc(C(=O)C[n+]2cc(-c3ccccc3)n3c2CCCCC3)cc1,-83.1% (active)
3,CCCc1ccc(-c2csc(NC(=O)Cc3cccs3)n2)cc1,8.64%
4,CCC(c1nnnn1-c1ccc2c(c1)OCCO2)N1CCN(c2ccc(C(F)(F)F)cn2)CC1 (stereo not drawn),25.4%
5,COc1cc2[nH]c(=O)n(Cc3ccc(C(=O)NC4CCN(Cc5ccccc5)CC4)cc3)c(=O)c2cc1OC,2%
6,N#C/C(=C\c1ccccc1C(F)(F)F)C(=O)Nc1ccccc1F,-50.4% (active)
7,O=C(Nn1c(SCc2ccc([N+](=O)[O-])cc2)nc2ccccc2c1=O)c1ccc(F)cc1,-1.43%
8,COc1cccc(OC)c1C(=O)N1CCN(Cc2ccccc2F)CC1,-14.9%
9,C[C@H]1CN([C@@H](C)CO)C(=O)CCCn2cc(nn2)CO[C@@H]1CN(C)S(=O)(=O)c1cccs1,7.03%
10,COc1ccc(CNc2ncnc3ccccc23)cc1,-5.53%
11,COC(=O)[C@H](CCSC)NC(=O)Nc1ccc(OC)cc1,16.7%
12,O=S1(=O)CSCS(=O)(=O)C1,-18.2%
13,O=C1CCN(CCCc2ccccc2)CCN1CCO,-16.8%
14,C[C@@H]1CC2=C(C(=O)OC(C)(C)O2)[C@@H](C2CC2)O1,32.1%
15,Cc1cc(OCCCC(=O)Nc2cc(S(=O)(=O)N3CCOCC3)ccc2N2CCOCC2)ccc1Cl,-1.02%
16,CC1(C(=O)NS(=O)(=O)c2ccccc2)CCN1C(=O)c1ccccc1 (stereo not drawn),21%
17,CC(c1ccccn1)N(CCN(C)C)C(=S)Nc1ccccc1F (stereo not drawn),0%
18,O=c1[nH]c2ccccc2n1C1CCN(CCOc2ccccc2)CC1,-51.9% (active)
19,CN(C)c1nnnn1-c1ccc(Cl)cc1,13.4%
20,S=C(Nc1ccc(Br)cc1)NC1CCN(Cc2ccccc2)CC1,-96% (active)
21,CC(=O)c1cccc(-c2cnc3c(NC=O)cc(-c4ccc(N(C)C)cc4)cn23)c1,51.7%
22,OCC1OC(n2cnc3c(N4CCCC4)ncnc32)C(O)C1O (stereo not drawn),86.8%
